D1 PAM = potentiators of human D1 dopamine receptor. potentiation, % at 10 µM. P21728. 360,000 compounds, 0.036% hits. HEK293 TREx D1 cells, calcium flux, dopamine EC20 potentiation; in the data active means potentiation above about 30%
DRD3 antagonist = antagonists of human D3 dopamine receptor. P35462. D3R cells, DiscoveRx beta-arrestin luminescence, antagonist mode; hits give low values. AID 652054. max response, negative = inhibition, %. 360,000 compounds, 2.5% hits; in the data active means max response below about -50%; inconclusive means no clear call, values can overlap the other calls
Target sequence (P35462 whole entry, looked up): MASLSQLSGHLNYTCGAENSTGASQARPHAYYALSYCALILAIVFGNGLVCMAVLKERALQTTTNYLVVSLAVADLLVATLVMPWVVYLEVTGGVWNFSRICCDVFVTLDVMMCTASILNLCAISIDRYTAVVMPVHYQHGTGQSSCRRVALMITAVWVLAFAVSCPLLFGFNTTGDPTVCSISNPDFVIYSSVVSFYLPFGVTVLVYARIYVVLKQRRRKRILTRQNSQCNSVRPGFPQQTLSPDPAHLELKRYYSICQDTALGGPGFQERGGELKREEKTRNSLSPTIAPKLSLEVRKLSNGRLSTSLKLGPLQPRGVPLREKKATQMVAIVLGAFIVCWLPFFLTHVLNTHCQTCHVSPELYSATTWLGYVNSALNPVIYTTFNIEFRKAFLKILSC
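Cells expressing the human receptor were seeded at 1500 cells/well, incubated overnight at 37 degrees C in 5% CO2, then exposed to library compounds with dopamine controls for 90 minutes at 37 degrees C before luminescent detection.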
D1 ag = human D1 receptor agonism. P21728. HEK293 T-REx D1 cells, calcium flux, agonist mode. activation, % at 2 µM. 360,000 compounds, 1% hits. AID 504660; in the data active means activation above about 30%
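Agonism was scored from calcium flux recorded over 180 s (1 read/s) after pintool compound addition, following a 10-cycle baseline. Cells were inducible force-coupled HEK293 TREx D1, plated overnight at 30 C and loaded with no-wash calcium dye.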
D1 antag = antagonists of human D1 dopamine receptor | P21728 | HEK293 TREx D1 cells, calcium flux, dopamine EC80; hits give low values | activity change, negative = inhibition, % at 10 µM | 360,000 compounds, 3.2% hits; in the data active means activity change below about -30%
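Tetracycline-induced HEK293 Trex D1 cells, force-coupled to calcium, dye-loaded; compounds added and read 180 s, then EC80 dopamine added and calcium flux tracked kinetically another 180 s.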
D3 ag = agonists of human D3 dopamine receptor; P35462; D3R DiscoveRx beta-arrestin cells, luminescence, 90 min; max activation, %; 410,000 compounds, 0.58% hits; AID 652048; in the data active means max activation above about 30%
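Agonist mode: compounds and dopamine controls were applied to plated cells for 90 min at 37 degrees C after an overnight attachment at 1500 cells/well. Luminescent read-out followed 30 - 60 minutes at room temperature with DiscoveRx detection reagent.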
Large screens that a line does not name were inactive. This is a sample that favours compounds with a hit; in the whole collection about 6% have one here.

CC(C)(C)N/N=C/c1cc(Cl)cc([N+](=O)[O-])c1O	DRD3 antagonist -110
O/N=C/c1cc(Br)ccc1OCc1ccc(F)cc1	none (no result: D1 PAM, D1 ag, D1 antag)
O=C(c1ccccc1)c1c2c(cc3sc4ccccc4[n+]13)-c1cccc3cccc-2c13	D1 ag 242
CCN(CC)c1ccc(NC(=O)C(NS(=O)(=O)c2cccs2)C(C)C)c(C)c1 (configuration not stated)	none (no result: DRD3 antagonist)
COc1ccc(C(=O)N/C(N)=N/c2nc3ccccc3o2)cc1	none
COc1ccc(CCNC(=O)CC(=O)NCCc2ccc(OC)cc2)cc1	none
O=C(c1ccco1)N1N=C(c2ccccc2O)CC1c1cccs1 (configuration not stated)	none (no result: D1 PAM, D1 ag, D1 antag)
O=c1c(-c2nc3ccccc3s2)cccn1Cc1ccc(Cl)cc1	D3 ag 56.3 (no result: D1 PAM, D1 ag, D1 antag)
Cc1cc(Br)ccc1NC(=O)CNC(=O)Cn1ncc(Cl)c(Cl)c1=O	DRD3 antagonist -83
CCOC(=O)c1ccc(NC(=O)C2CCCN(c3ncnc4onc(C)c34)C2)cc1 (configuration not stated)	none (no result: DRD3 antagonist)
Cc1cccc(-c2nn3c(=O)cc(CN4CCN(C(=O)/C=C/c5ccccc5)CC4)nc3s2)c1	none (no result: DRD3 antagonist)
O=C([C@H]1O[C@@H](n2ccc(=O)[nH]c2=O)[C@H](O)[C@@H]1O)N1CCC(F)(F)CC1	none (no result: D1 PAM, D1 ag, D1 antag)
C/C(=N\NC(=O)COc1cccc2ccccc12)c1cccs1	none
CCCN(CC(=O)Nc1ccccc1OC)C(=O)c1ccccn1	none (no result: D1 PAM, D1 ag, D1 antag)
CC1CC(C)CN(CCOCCSc2ccc(Cl)cc2)C1 (configuration not stated)	DRD3 antagonist -80
Cc1ccnc(NC(=O)CCC(=O)N(CC(=O)NC2CCCCC2)c2cccc(C)c2C)c1	D1 antag -42
CCCn1nc2cc(C(=O)NCC34CC5CC(CC(C5)C3)C4)ccc2c1OCC	none
CCC(C)NCCCCOc1ccc(C)cc1[N+](=O)[O-] (configuration not stated)	DRD3 antagonist -93
CCN(C(=O)CSc1nc2ccccc2[nH]1)c1ccccc1	none (no result: DRD3 antagonist)
COc1cc(NC(C)=O)c2ncccc2c1NC(C)=O	D1 antag -36.4
CN(C)S(=O)(=O)c1cccc(C(=O)Nc2ccc(Cl)cn2)c1	DRD3 antagonist -77
CCOC(=O)c1cnc2ccc(C(=O)OC)cc2c1Nc1ccc2c(c1)OCCO2	none
CC(C)CC(NC(=O)c1ccc(Cl)cc1)C(=O)OCC(=O)c1ccc2c(c1)NC(=O)CO2 (configuration not stated)	DRD3 antagonist -72.6
CCC(CC)C(=O)N(C)c1c(C)nc2c(OCc3ccc(Cl)cc3Cl)cccn12	DRD3 antagonist inconclusive (no result: D1 PAM, D1 ag, D1 antag)
COc1ccc(NC(=O)c2ccc3[nH]c(C)cc(=O)c3c2)cc1	none (no result: DRD3 antagonist)
O=c1nc(/C=C/c2cc([N+](=O)[O-])ccc2Cl)cc(C(F)(F)F)[nH]1	DRD3 antagonist -69.1
CCN(CC(=O)Nc1c(F)cccc1F)C(=O)CNC(=O)c1ccc2ccccc2c1	none (no result: D1 PAM)
O=C(O)c1ccc(S(=O)(=O)c2ccc3c(c2)C(=O)N(NC(=O)c2ccncc2)C3=O)cc1	DRD3 antagonist -56
CC1CCN(CCCCOc2ccc(Cl)cc2)CC1	none
COc1ccc(N(C(C)C(=O)NCCSCc2cccc(Cl)c2)S(C)(=O)=O)cc1 (configuration not stated)	none
Cn1c(SCc2ccc(F)cc2)nc2ccc(C(=O)NCc3ccc(Cl)cc3)cc21	none (no result: DRD3 antagonist)
Cn1c(=O)c(Oc2ccc(Cl)cc2)c(O)c2ccccc21	none
O=C(OCn1ncc(Cl)c(Cl)c1=O)c1ccc(C(F)(F)F)cc1	DRD3 antagonist -85.3, D1 antag -48.3
CN(CC(=O)Nc1cccc(C(F)(F)F)c1)Cc1ccccc1	DRD3 antagonist -54
CCOC(=O)c1cnc2ccc(OCC)cc2c1Nc1ccc(OCc2ccccc2Cl)cc1	none (no result: DRD3 antagonist)
CC1CCCN(CCOCCSc2ccccc2)C1 (configuration not stated)	DRD3 antagonist -73
CCOc1ccccc1CNC(=O)C1CCN(S(=O)(=O)c2cccc3nonc23)CC1	none (no result: DRD3 antagonist)
Cc1ccc(CNc2c(C)c(C)nc3nncn23)cc1	D1 antag -45.1 (no result: DRD3 antagonist)
CC(Nc1ccc(Cl)cc1)c1cc(Cl)ccc1O (configuration not stated)	DRD3 antagonist -54.6
CCCCOC(=O)C1C2C=C[C@]3(CN(CCCOC)C(=O)[C@H]13)O2 (some centres not stated)	DRD3 antagonist -51

Assay outcomes (PubChem BioAssay)
